Out of some 310,000 compounds screened, about 14,000 (4.5%) showed an effect of 50% or more. Effects have a minus sign here. This excerpt belongs to a sample that is enriched for strong results.
What follows are compounds tested against human ether-à-go-go-related gene (hERG) potassium channel (human, UniProt Q12809) (assay: primary screen, population patch clamp on CHO cells stably expressing hERG; higher = less effect of the substance).
Experimental: Briefly, Chinese hamster ovary (CHO) cells stably expressing the hERG channel were dislodged from tissue culture flasks and dispensed into PPC plates. […] During the recording, background leak currents were estimated by a 100 ms step to -80 mV from an initial holding potential of -70 mV and subtracted from the subsequent current measurement. The campaign was conducted in two phases using slight differences in recording protocol. In the first phase, the initial voltage pulse used a 100 ms step to -30 mV from a holding potential of -70 mV, a 2 s conditioning step to +25 mV, and a 2 s test step to -30 mV. During the second phase of the screen, the potential during the conditioning step was raised to +45 mV. In both phases of the campaign, a secondary voltage pulse was applied using the same parameters as the second phase initial pulse. The initial and secondary pulses were applied in the absence of compound, and upon application of 1 μM and 10 μM test concentrations. […]
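Note: peak tail current of the secondary pulse compared with the same well before compound.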

Sequence of human ether-à-go-go-related gene (hERG) potassium channel (Q12809 whole entry, looked up): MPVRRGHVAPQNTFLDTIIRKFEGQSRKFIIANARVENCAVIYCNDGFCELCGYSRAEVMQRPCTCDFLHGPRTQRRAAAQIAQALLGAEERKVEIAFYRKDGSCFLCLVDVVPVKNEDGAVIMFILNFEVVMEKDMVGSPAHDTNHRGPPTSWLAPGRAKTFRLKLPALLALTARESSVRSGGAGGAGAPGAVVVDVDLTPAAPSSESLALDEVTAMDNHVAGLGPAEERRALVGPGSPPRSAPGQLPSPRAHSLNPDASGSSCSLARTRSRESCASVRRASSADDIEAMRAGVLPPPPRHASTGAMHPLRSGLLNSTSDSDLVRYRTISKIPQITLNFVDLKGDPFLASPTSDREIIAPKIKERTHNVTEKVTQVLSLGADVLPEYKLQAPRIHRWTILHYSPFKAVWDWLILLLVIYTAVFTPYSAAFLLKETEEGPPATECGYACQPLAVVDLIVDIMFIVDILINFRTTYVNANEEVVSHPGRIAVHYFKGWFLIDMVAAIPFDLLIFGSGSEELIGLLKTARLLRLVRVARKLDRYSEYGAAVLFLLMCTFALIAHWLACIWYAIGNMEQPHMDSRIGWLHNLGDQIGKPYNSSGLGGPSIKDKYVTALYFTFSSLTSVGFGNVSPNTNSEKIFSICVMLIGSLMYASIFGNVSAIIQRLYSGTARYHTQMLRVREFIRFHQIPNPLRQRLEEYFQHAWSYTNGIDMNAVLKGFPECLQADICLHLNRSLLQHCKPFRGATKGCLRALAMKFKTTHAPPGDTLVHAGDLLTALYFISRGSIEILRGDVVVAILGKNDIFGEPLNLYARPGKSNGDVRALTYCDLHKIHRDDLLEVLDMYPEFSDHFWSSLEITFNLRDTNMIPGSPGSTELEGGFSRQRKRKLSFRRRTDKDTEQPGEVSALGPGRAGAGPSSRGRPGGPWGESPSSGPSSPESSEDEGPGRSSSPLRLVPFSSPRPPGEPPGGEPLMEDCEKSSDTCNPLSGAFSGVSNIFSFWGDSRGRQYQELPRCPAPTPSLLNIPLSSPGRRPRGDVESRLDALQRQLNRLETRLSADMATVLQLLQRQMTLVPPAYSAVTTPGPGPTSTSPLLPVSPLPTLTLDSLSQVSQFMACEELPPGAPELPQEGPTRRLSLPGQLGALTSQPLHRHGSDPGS

Row | SMILES | hERG current change (%, negative = inhibition) at 10uM
1 | CC(=O)c1ccc(N2CCN(C(=O)Cc3ccccc3)CC2)c(F)c1 | -9.6%
2 | CSc1nc2nc(-c3ccc(F)cc3)c(CCN3CCN(C)CC3)cn2n1 | -2.66%
3 | CC(C)n1nc(C(=O)OCn2nnc3ccccc3c2=O)c2ccccc2c1=O | 10.2%
4 | CCOc1ccccc1N(CC(=O)NC1CCCCC1)C(=O)CNC(=O)c1ccco1 | 8.1%
5 | Cc1c(C)c2cc(Cl)c(O)c(CN3CCCC(C)C3)c2oc1=O (stereo not drawn) | 8.5%
6 | COC(=O)c1ccc(Nc2nc(C)cc(C)n2)cc1 | 10.9%
7 | Fc1cccc(C2CCCCN2Cc2nc(C3CC3)no2)c1 (stereo not drawn) | 13.3%
8 | Cc1cc(NC(=O)COc2ccccc2C)ccc1NC(=O)c1cccs1 | 0.541%
9 | CC1CCCN(CC(O)COCC2COc3ccccc3O2)C1.Cl (stereo not drawn) | -28.2%
10 | Clc1ccc2nc(C3CCN(Cc4nnnn4C4CCCCC4)CC3)[nH]c2c1 | -59.2%
11 | Cn1c2ccccc2c2nnc(SCC(=O)Nc3cccc(O)c3)nc21 | -45.6%
12 | CCOc1cc(NC(=O)c2ccco2)c(OCC)cc1NC(=O)COc1ccccc1C | 26.4%
13 | Cc1cccc(N2CCN(S(=O)(=O)c3c(C)[nH]c(C)c3C(=O)N3CCCC3)CC2C)c1 (stereo not drawn) | -19.2%
14 | CC(C)c1ccc(NC(=O)C2C3C=CC4(O3)C2C(=O)N(CCCN2CCOCC2)C4C(=O)NC2CCCCC2)cc1 (stereo not drawn) | 19.9%
15 | CCOC(=O)CSc1nnc(-c2ccccc2)o1 | 7.66%
16 | C=CCn1cccc(C(=O)Nc2ccc(SC)cc2)c1=O | -15%
17 | COc1ccc(OCC(=O)c2c(O)c3ccccc3oc2=O)cc1 | -12.4%
18 | CCc1ccc(C(C(=O)NC2CCCC2)N(C(=O)/C=C/C(=O)Nc2cc(C)on2)c2ccccc2C)cc1 (stereo not drawn) | 9.58%
19 | Nc1cc(=O)[nH]c(SCc2nnnn2-c2ccc(Cl)cc2)n1 | 4.04%

Row | SMILES | hERG current change (%, negative = inhibition) at 10uM
20 | CCOCCn1c(=O)c2c(nc3n2CC(C)CN3Cc2ccccc2)n(C)c1=O (stereo not drawn) | -49.5%
21 | COc1ccccc1NC(=O)c1ccc(S(=O)(=O)N2CCCC2)cc1 | -20.3%
22 | CC1CCN(Cc2nnc(-c3cccc(Br)c3)o2)CC1 | -0.585%
23 | CC(Sc1nnnn1-c1ccccc1)C(=O)Nc1ccc(Cl)cn1 (stereo not drawn) | -54.2%
24 | O=C(CN1CCN(Cc2ccc(F)cc2Cl)C1=O)NCCCN1CCOCC1 | -2.72%
25 | COc1ccc(C(=O)C2CCCN(Cc3c(O)cccc3OC)C2)cc1OC (stereo not drawn) | -63.1%
26 | C/C(=N\NC(=O)CNC(=O)C1COc2ccccc2O1)c1ccc(Cl)cc1 (stereo not drawn) | -17.6%
27 | CCCCc1cc(=O)oc2c(CN(C)C)c(O)c(Cl)cc12 | -1.34%
28 | COc1ccc(NC(=S)NCCSc2ccc(C)cc2)c(OC)c1 | 5.2%
29 | O=C1CC(NC(=O)c2ccc(Cl)cc2)C(=O)N1 (stereo not drawn) | 14.8%
30 | O=C(NC(=O)c1ccccc1)Nc1ccccc1O | 14.7%
31 | CCOc1ccc(CN2CCN(Cc3ccsc3)C(CCO)C2)cc1CO (stereo not drawn) | -39.4%
32 | COc1ccc(CN(C)CC2CCCN(CCc3ccc(F)cc3)C2)cc1OC (stereo not drawn) | -64.8%
33 | COc1cc(OC)cc(C(=O)NCCOc2ccccc2)c1 | -17.6%
34 | Cc1ccc(CNC(=O)CCC2CCCN(Cc3c(C)nn(C(C)C)c3C)C2)o1 (stereo not drawn) | -16.6%
35 | CCN(CC)CCN(C(=O)c1ccc(S(=O)(=O)N2CCCCC2)cc1)c1nc2cc3c(cc2s1)OCO3.Cl | -37.6%
36 | O=C(N/N=C\c1cccnc1)C1c2ccccc2Oc2ccccc21 | 0.415%
37 | c1ccc(N2CCN(Cc3cnc(N4CCOCC4)s3)CC2)cc1 | 29.4%
38 | COc1ccc2cc(-c3cc(C(=O)OCC(=O)NC4CCS(=O)(=O)C4)c4ccccc4n3)ccc2c1 (stereo not drawn) | 16.1%

Row | SMILES | hERG current change (%, negative = inhibition) at 10uM
39 | Cc1ccc(S(=O)(=O)[N-]c2nc3ccccc3nc2-n2cc[n+](Cc3ccccc3)c2)cc1 | 11%
40 | Cc1csc(=Nc2cccnc2)n1Cc1ccco1 | -0.17%
41 | CC1(C)C(/C=C/C=C/C=C/C=C2\N(CCCCS(=O)(=O)[O-])c3ccc4ccccc4c3C2(C)C)=[N+](CCCCS(=O)(=O)[O-])c2ccc3ccccc3c21.[Na+] | -15.5%
42 | Cc1cc(=O)[nH]c(SCC(=O)Nc2ccc(S(=O)(=O)N3CCCCC3)cc2)n1 | -6.37%
43 | Cc1ccc(S(=O)(=O)N2CCOCC2)cc1C(=O)N(C)CCOc1ccc(Cl)cc1 | -64%
44 | CN(C)CCN(C(=O)c1ccc2c(c1)OCCO2)c1nc2ccc(Cl)cc2s1.Cl | -1.19%
45 | Cc1cccc(NC(=S)N2CCC(N(C)CC3CCCO3)CC2)c1 (stereo not drawn) | -32.3%
46 | CCOC(=O)c1ccc(NC(=S)N2CCSC2c2ccc(Br)cc2)cc1 (stereo not drawn) | 5.4%
47 | COC(=O)c1cc2sccc2n1CC(=O)Nc1ccc(OC)c(OC)c1OC | -1.08%
48 | COc1ccc(-c2nc3ccc(C(=O)NCCCN4CCOCC4)cc3nc2-c2ccc(OC)cc2)cc1 | 9.44%
49 | Cc1nonc1NC(=O)CSc1nc2cc(Cl)ccc2c2c1CCCC2 | 2.15%
50 | c1cc2c3c(cccc3c1)C(N1CCCCC1)=N2 | -66.2%
51 | Cc1cc(CN2CCC(n3nccc3NC(=O)c3ccccc3Cl)CC2)cc(C)c1O | -74.2%
52 | CN(CCc1ccccn1)C(=O)CCC1CCCN(C(=O)NC2CCCCC2)C1 (stereo not drawn) | 17.4%
53 | O=C(NCCCN1CCOCC1)c1cnn2c(-c3ccccc3)cc(-c3ccccc3)nc12 | -41.3%
54 | O=C(COC(=O)c1cc([N+](=O)[O-])ccc1N1CCOCC1)Nc1c(Cl)cccc1Cl | -5.53%
55 | O=C(CN1CCCC1)NC(c1ccccc1)c1ccccc1.O=C(O)C(=O)O | -34.7%
56 | COc1ccc(C[C@H]2CN3C(=NC[C@H]3C)N2CCNC(=O)CCC2CCCCC2)cc1 | -69%
57 | COc1ccc(N2CCN(C(=O)COC(=O)CCOc3ccccc3C)CC2)cc1 | -62.5%
